Measured values taken from PubChem BioAssay (NCI).
The panel holds about 79,000 compounds, 15% with a hit somewhere; the sample as a whole holds those more often. Calls of active or inactive are those of the source. Rule as the data show it: active = growth inhibition above about 70%; inactive = the rest.

Assay: NCI Yeast Anticancer Drug Screen. Data for the rad18 strain (AID 177)
Conditions: S. cerevisiae rad18 mutant growth inhibition, hits give high values
Procedure: Growth inhibition of yeast strains with defined genetic alterations is measured as a screen for potential anti-cancer activity. Selected strains with alterations in DNA damage repair or cell cycle control were exposed to compounds and growth inhibition was measured relative to vehicle treated controls. The strain used in this assay is rad18

Measured: growth inhibition

NC(N)=NS(=O)(=O)c1ccc(Nc2c3ccccc3nc3c(C(=O)NC(CO)(CO)CO)cccc23)cc1
inactive: at 1.2 µM -3% | at 3.7 µM 0% | at 11.0 µM -1% | at 33.0 µM 2% | at 100.0 µM 9%

N#Cc1nc(Nc2ccc(Cl)cc2)sc1N
active: at 100.0 µM 91%
inactive: at 1.2 µM -17% | at 3.7 µM -17% | at 11.0 µM -3% | at 33.0 µM 44%

CCCCCCC=C(C(=O)OCC)C(=O)OCC
inactive: at 1.2 µM -1% | at 3.7 µM 5% | at 11.0 µM 8% | at 33.0 µM 14% | at 100.0 µM 32%

O=c1c2ccccc2nc(-c2cccc([N+](=O)[O-])c2)n1O
active: at 11.0 µM 88% | at 33.0 µM 92% | at 100.0 µM 92%
inactive: at 1.2 µM 37% | at 3.7 µM 64%

O=C(C#Cc1ccccc1)Nc1ccccc1
active: at 100.0 µM 94%
inactive: at 1.2 µM -9% | at 3.7 µM -12% | at 11.0 µM -9% | at 33.0 µM 8%

C1=CCN([B-](c2ccccc2)[C+]2CCCCC2)C=C1
active: at 33.0 µM 75% | at 100.0 µM 98%
inactive: at 1.2 µM 0% | at 3.7 µM 0% | at 11.0 µM 2%

S=C(NCc1ccccn1)N/N=C/c1ccccn1
active: at 1.2 µM 98% | at 3.7 µM 98% | at 11.0 µM 98% | at 33.0 µM 98% | at 100.0 µM 99%

COc1ccc2nc3cccc([N+](=O)[O-])c3c(NCCCCCC(=O)O)c2c1
active: at 1.2 µM 96% | at 3.7 µM 96% | at 11.0 µM 96% | at 33.0 µM 97% | at 100.0 µM 98%
